# Laboratory results: PMC11006913
# Where a chain is given by its changes, count along the chain named.
# Experiments:
# Test in all cases: PBM; 200 nM protein, PBS
# Conditions in all cases: dsDNA, one strand shown
# HOXC10 [1] = biological target: HOXC10 (Homo sapiens, UniProt Q9NYD6 254-340)
# HOXA2 [2] = biological target: HOXA2 (Homo sapiens, UniProt O43364 129-215, R185T)
# HOXA2 [3] = biological target: HOXA2 (Homo sapiens, UniProt O43364 129-215, R185K)
# HOXC10 [4] = biological target: HOXC10 (Homo sapiens, UniProt Q9NYD6 254-340, K271E)
# Sequence of HOXC10 (Homo sapiens, UniProt Q9NYD6 254-340, K271E) (Q9NYD6 254-340 K271E): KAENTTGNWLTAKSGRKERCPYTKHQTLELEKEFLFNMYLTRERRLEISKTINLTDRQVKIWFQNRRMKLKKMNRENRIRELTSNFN
# HOXA2 [5] = biological target: HOXA2 (Homo sapiens, UniProt O43364 129-215, Y150S)
# Sequence of HOXA2 (Homo sapiens, UniProt O43364 129-215, Y150S) (O43364 129-215 Y150S): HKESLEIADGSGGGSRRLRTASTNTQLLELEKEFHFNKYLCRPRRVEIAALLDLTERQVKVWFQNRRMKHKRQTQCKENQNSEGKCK
# HOXA2 [6] = biological target: HOXA2 (Homo sapiens, UniProt O43364 129-215)
# Sequence of HOXA2 (Homo sapiens, UniProt O43364 129-215) (O43364 129-215): as the sequence (O43364 129-215 Y150S) above, with S22Y counted along it
# PRRX1 = PRRX1 (Homo sapiens, UniProt P54821 80-166, F113S)
# Sequence of PRRX1 (P54821 80-166 F113S): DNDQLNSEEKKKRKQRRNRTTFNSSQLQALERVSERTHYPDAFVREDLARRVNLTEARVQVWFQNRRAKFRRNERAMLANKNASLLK
# HOXC9 = HOXC9 (Homo sapiens, UniProt P31274 178-260, R222W)
# Sequence of HOXC9 (P31274 178-260 R222W): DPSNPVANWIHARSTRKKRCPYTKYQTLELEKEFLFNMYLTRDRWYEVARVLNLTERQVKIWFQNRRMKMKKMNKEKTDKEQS
# PAX4 [7] = biological target: T1, PAX4 (Homo sapiens, UniProt O43316 9-242, R200K)
# T1 sequence: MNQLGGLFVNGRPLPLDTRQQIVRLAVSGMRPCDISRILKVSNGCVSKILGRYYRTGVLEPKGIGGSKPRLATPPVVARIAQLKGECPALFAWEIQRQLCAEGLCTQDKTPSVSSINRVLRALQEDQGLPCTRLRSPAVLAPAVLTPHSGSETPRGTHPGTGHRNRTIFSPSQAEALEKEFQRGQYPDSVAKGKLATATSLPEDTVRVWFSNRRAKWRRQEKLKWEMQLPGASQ
# PAX4 [8] = biological target: T2, PAX4 (Homo sapiens, UniProt O43316 9-242)
# T2 sequence: T1 sequence with K192R
# PAX4 [9] = biological target: T3, PAX4 (Homo sapiens, UniProt O43316 9-242, R200Q)
# T3 sequence: T1 sequence with K192Q
# PAX4 [10] = biological target: T4, PAX4 (Homo sapiens, UniProt O43316 9-242, F177V)
# T4 sequence: T1 sequence with F169V, K192R
# PAX4 [11] = biological target: T5, PAX4 (Homo sapiens, UniProt O43316 9-242, F177Y)
# T5 sequence: T1 sequence with F169Y, K192R
# PROP1 [12] = biological target: PROP1 (Homo sapiens, UniProt O75360 56-141)
# Sequence of PROP1 (Homo sapiens, UniProt O75360 56-141) (O75360 56-141): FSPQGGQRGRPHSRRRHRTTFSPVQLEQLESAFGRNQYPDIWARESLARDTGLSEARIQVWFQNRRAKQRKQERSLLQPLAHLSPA
# PROP1 [13] = biological target: PROP1 (Homo sapiens, UniProt O75360 56-141, R99H)
# Sequence of PROP1 (Homo sapiens, UniProt O75360 56-141, R99H) (O75360 56-141 R99H): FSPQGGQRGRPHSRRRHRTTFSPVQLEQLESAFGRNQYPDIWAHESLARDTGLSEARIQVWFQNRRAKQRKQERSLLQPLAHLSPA
# PROP1 [14] = biological target: PROP1 (Homo sapiens, UniProt O75360 56-141, F88S)
# Sequence of PROP1 (Homo sapiens, UniProt O75360 56-141, F88S) (O75360 56-141 F88S): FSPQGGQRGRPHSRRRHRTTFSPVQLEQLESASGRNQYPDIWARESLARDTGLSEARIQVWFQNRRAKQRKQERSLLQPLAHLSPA
# PAX4 [15] = biological target: T6, PAX4 (Homo sapiens, UniProt O43316 9-242, R227W)
# T6 sequence: T1 sequence with K192R, R219W
# MSX2 [16] = biological target: MSX2 (Homo sapiens, UniProt P35548 130-214, R199I)
# Sequence of MSX2 (Homo sapiens, UniProt P35548 130-214, R199I) (P35548 130-214 R199I): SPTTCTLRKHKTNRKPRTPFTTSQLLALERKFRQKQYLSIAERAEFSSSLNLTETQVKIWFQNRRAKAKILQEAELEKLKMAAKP
# MSX2 [17] = biological target: MSX2 (Homo sapiens, UniProt P35548 130-214)
# Sequence of MSX2 (Homo sapiens, UniProt P35548 130-214) (P35548 130-214): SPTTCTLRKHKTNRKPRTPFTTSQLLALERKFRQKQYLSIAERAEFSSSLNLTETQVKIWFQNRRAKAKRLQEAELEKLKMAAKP
# MSX2 [18] = biological target: MSX2 (Homo sapiens, UniProt P35548 130-214, F161Y)
# Sequence of MSX2 (Homo sapiens, UniProt P35548 130-214, F161Y) (P35548 130-214 F161Y): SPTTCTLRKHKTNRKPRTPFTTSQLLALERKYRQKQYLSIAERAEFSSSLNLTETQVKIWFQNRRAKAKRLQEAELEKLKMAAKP
# ALX1 [19] = biological target: ALX1 (Homo sapiens, UniProt Q15699 118-204, L144V)
# Sequence of ALX1 (Homo sapiens, UniProt Q15699 118-204, L144V) (Q15699 118-204 L144V): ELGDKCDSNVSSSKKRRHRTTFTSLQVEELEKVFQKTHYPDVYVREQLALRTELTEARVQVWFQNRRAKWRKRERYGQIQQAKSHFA
# ALX1 [20] = biological target: ALX1 (Homo sapiens, UniProt Q15699 118-204, L144R)
# Sequence of ALX1 (Homo sapiens, UniProt Q15699 118-204, L144R) (Q15699 118-204 L144R): as the sequence (Q15699 118-204 L144V) above, with V27R counted along it
# ALX1 [21] = biological target: ALX1 (Homo sapiens, UniProt Q15699 118-204)
# Sequence of ALX1 (Homo sapiens, UniProt Q15699 118-204) (Q15699 118-204): as the sequence (Q15699 118-204 L144V) above, with V27L counted along it
# Sequence of HOXC10 (Homo sapiens, UniProt Q9NYD6 254-340) (Q9NYD6 254-340): as the sequence (Q9NYD6 254-340 K271E) above, with E18K counted along it
# Sequence of HOXA2 (Homo sapiens, UniProt O43364 129-215, R185T) (O43364 129-215 R185T): as the sequence (O43364 129-215 Y150S) above, with S22Y, R57T counted along it
# Sequence of HOXA2 (Homo sapiens, UniProt O43364 129-215, R185K) (O43364 129-215 R185K): as the sequence (O43364 129-215 Y150S) above, with S22Y, R57K counted along it
sequence,measurement,setting,value
CGCCCCCC,binding signal,HOXC10 [1],"9.91 upbm affinity estimate (log intensity, higher = more binding, comparable within an allelic series)"
same,binding signal,HOXA2 [2],"6.85 upbm affinity estimate (log intensity, higher = more binding, comparable within an allelic series)"
same,binding signal,HOXA2 [3],"9.91 upbm affinity estimate (log intensity, higher = more binding, comparable within an allelic series)"
same,binding signal,HOXC10 [4],"9.87 upbm affinity estimate (log intensity, higher = more binding, comparable within an allelic series)"
same,binding signal,HOXA2 [5],"10.3 upbm affinity estimate (log intensity, higher = more binding, comparable within an allelic series)"
same,binding signal,HOXA2 [6],"6.92 upbm affinity estimate (log intensity, higher = more binding, comparable within an allelic series)"
TGTTACAA,binding signal,HOXC10 [1],"10.6 upbm affinity estimate (log intensity, higher = more binding, comparable within an allelic series)"
TTAATAAA,binding signal,HOXC10 [1],"12.2 upbm affinity estimate (log intensity, higher = more binding, comparable within an allelic series)"
same,binding signal,PRRX1,"11 upbm affinity estimate (log intensity, higher = more binding, comparable within an allelic series)"
same,binding signal,HOXC10 [4],"11.5 upbm affinity estimate (log intensity, higher = more binding, comparable within an allelic series)"
same,binding signal,HOXC9,"11.2 upbm affinity estimate (log intensity, higher = more binding, comparable within an allelic series)"
CTCCCCCC,binding signal,HOXC10 [1],"9.99 upbm affinity estimate (log intensity, higher = more binding, comparable within an allelic series)"
same,binding signal,PAX4 [7],"9.31 upbm affinity estimate (log intensity, higher = more binding, comparable within an allelic series)"
same,binding signal,PAX4 [8],"9.32 upbm affinity estimate (log intensity, higher = more binding, comparable within an allelic series)"
same,binding signal,PAX4 [9],"9.28 upbm affinity estimate (log intensity, higher = more binding, comparable within an allelic series)"
same,binding signal,PAX4 [10],"9.04 upbm affinity estimate (log intensity, higher = more binding, comparable within an allelic series)"
same,binding signal,HOXC10 [4],"9.94 upbm affinity estimate (log intensity, higher = more binding, comparable within an allelic series)"
same,binding signal,PAX4 [11],"9.19 upbm affinity estimate (log intensity, higher = more binding, comparable within an allelic series)"
same,binding signal,PROP1 [12],"6.67 upbm affinity estimate (log intensity, higher = more binding, comparable within an allelic series)"
same,binding signal,PROP1 [13],"6.5 upbm affinity estimate (log intensity, higher = more binding, comparable within an allelic series)"
same,binding signal,PROP1 [14],"5.95 upbm affinity estimate (log intensity, higher = more binding, comparable within an allelic series)"
same,binding signal,PAX4 [15],"9.13 upbm affinity estimate (log intensity, higher = more binding, comparable within an allelic series)"
GGTTATAC,binding signal,HOXC10 [1],"10.8 upbm affinity estimate (log intensity, higher = more binding, comparable within an allelic series)"
GCCCGCAC,binding signal,HOXC10 [1],"10.1 upbm affinity estimate (log intensity, higher = more binding, comparable within an allelic series)"
same,binding signal,HOXA2 [2],"7.43 upbm affinity estimate (log intensity, higher = more binding, comparable within an allelic series)"
same,binding signal,MSX2 [16],"9.56 upbm affinity estimate (log intensity, higher = more binding, comparable within an allelic series)"
same,binding signal,HOXA2 [3],"10.2 upbm affinity estimate (log intensity, higher = more binding, comparable within an allelic series)"
same,binding signal,HOXC10 [4],"9.97 upbm affinity estimate (log intensity, higher = more binding, comparable within an allelic series)"
same,binding signal,MSX2 [17],"9.65 upbm affinity estimate (log intensity, higher = more binding, comparable within an allelic series)"
same,binding signal,MSX2 [18],"9.65 upbm affinity estimate (log intensity, higher = more binding, comparable within an allelic series)"
same,binding signal,HOXA2 [5],"10.4 upbm affinity estimate (log intensity, higher = more binding, comparable within an allelic series)"
same,binding signal,HOXA2 [6],"7.36 upbm affinity estimate (log intensity, higher = more binding, comparable within an allelic series)"
ACCCGAGC,binding signal,HOXC10 [1],"10.1 upbm affinity estimate (log intensity, higher = more binding, comparable within an allelic series)"
same,binding signal,PAX4 [7],"9.37 upbm affinity estimate (log intensity, higher = more binding, comparable within an allelic series)"
same,binding signal,PAX4 [8],"9.24 upbm affinity estimate (log intensity, higher = more binding, comparable within an allelic series)"
same,binding signal,ALX1 [19],"6.62 upbm affinity estimate (log intensity, higher = more binding, comparable within an allelic series)"
same,binding signal,PAX4 [9],"9.32 upbm affinity estimate (log intensity, higher = more binding, comparable within an allelic series)"
same,binding signal,ALX1 [20],"6.43 upbm affinity estimate (log intensity, higher = more binding, comparable within an allelic series)"
same,binding signal,PAX4 [10],"9.28 upbm affinity estimate (log intensity, higher = more binding, comparable within an allelic series)"
same,binding signal,HOXC10 [4],"10 upbm affinity estimate (log intensity, higher = more binding, comparable within an allelic series)"
same,binding signal,PAX4 [11],"9.29 upbm affinity estimate (log intensity, higher = more binding, comparable within an allelic series)"
same,binding signal,PAX4 [15],"9.37 upbm affinity estimate (log intensity, higher = more binding, comparable within an allelic series)"
same,binding signal,ALX1 [21],"6.4 upbm affinity estimate (log intensity, higher = more binding, comparable within an allelic series)"
ACCAATAC,binding signal,HOXC10 [1],"10.6 upbm affinity estimate (log intensity, higher = more binding, comparable within an allelic series)"
TATGTGCA,binding signal,HOXC10 [1],"10.7 upbm affinity estimate (log intensity, higher = more binding, comparable within an allelic series)"
